Experimental data published in the supplement of paper PMC10849652.
Targets with a hit are over-represented here; the source holds about 7,900 in all. About 0.6% of all pairs of compound and target were hits.

What was measured:
Assay in all cases: log2 fold change, soluble protein after heating vs DMSO (PISA); higher = thermal stabilisation; K562 cells, 10 uM, 30 min; active = over 0.2 and 3.5 SD of the protein, either way, in both replicates (recomputed)
erlotinib = compound: C#Cc1cccc(Nc2ncnc3cc(OCCOC)c(OCCOC)cc23)c1 [erlotinib]
Summary of the method: (§1)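 K562 cells at 2×10^6 cells/mL were exposed to 10 μM compound for 30 min, then aliquots were heated for 3 min across 48°C-58°C, pooled, and extracted in PBS containing 0.5% NP-40 at 4°C. The supernatant after 21,000xg for 90 min was taken as soluble protein and measured by TMTpro 16plex LC-MS/MS with channel sums equalised. Thermal stability is reported relative to control samples, with values from duplicates. Fold changes are given on a log2 scale.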

[1] = compound: C/C(=N\NC(=O)C1=CC(=CC=C1)S(=O)(=O)N2CCOCC2)/C3=C(C=CC(=C3)Cl)O
Summary of the method: as §1

[2] = compound: C1=CC(=C(C=C1Cl)C2=NC3=NC=CN=C3C(=N2)NC4=CC=NC=C4)F
Summary of the method: as §1

[3] = compound: C1=CC(=CC=C1C2=NC3=C(N2)C=C(C=C3)C(=O)N)OC4=CC=C(C=C4)Cl
Summary of the method: as §1

[4] = compound: C1=CC2=C(C=CC(=C2)/C=C\3/C(=O)NC(=NCC4=CC=CS4)S3)N=C1
Summary of the method: as §1

[5] = compound: C1=CC2=NC=CN=C2C=C1/C=C/3\C(=O)NC(=O)S3
Summary of the method: as §1

[6] = compound: C1=CC=C(C=C1)C2=NC(=C(N2)C3=CC=NC=C3)C4=CC(=C(C=C4)Cl)O
Summary of the method: as §1

[7] = compound: C1=CC=C2C(=C1)C3=NNC4=CC=CC(=C43)C2=O
Summary of the method: as §1

[8] = compound: C1CCN(C1)C(=O)NC2=CC=CC(=C2)NC3=NC=C(C(=N3)NCCC4=CN=CN4)Br
Summary of the method: as §1

[9] = compound: C1CN(CCC1(CC2=CC=C(C=C2)Cl)N)C3=NC=NC4=C3C=CN4
Summary of the method: as §1

IRAK-1-4 Inhibitor I = compound: C1COCCN1CCN2C3=CC=CC=C3N=C2NC(=O)C4=CC(=CC=C4)[N+](=O)[O-] [IRAK-1-4 Inhibitor I]
Summary of the method: as §1

ibrutinib = compound: C=CC(=O)N1CCC[C@@H](n2nc(-c3ccc(Oc4ccccc4)cc3)c3c(N)ncnc32)C1 [ibrutinib]
Summary of the method: as §1

[10] = compound: CC(=O)c1cnc2ccc(-c3cc(Cl)c(O)c(Cl)c3)nc2c1N[C@H]1CC[C@H](CN(C)C)CC1
Summary of the method: as §1

ralimetinib = compound: CC(C)(C)Cn1c(N)nc2ccc(-c3[nH]c(C(C)(C)C)nc3-c3ccc(F)cc3)nc21 [ralimetinib]
Summary of the method: as §1

[11] = compound: CC(C)(O)CC(=O)NCCn1ccc2ncnc(Nc3ccc(Oc4cccc(C(F)(F)F)c4)c(Cl)c3)c21
Summary of the method: as §1

[12] = compound: CC(C)C1=C2N=C(C=C(N2N=C1)NCC3=CC=CC=C3)NCCCCCCN
Summary of the method: as §1

[13] = compound: CC(C)C[C@@H](C=O)NC(=O)[C@H](CC(C)C)NC(=O)[C@H](CC(C)C)NC(=O)OCc1ccccc1
Summary of the method: as §1

pinometostat = compound: CC(C)N(C[C@H]1O[C@@H](n2cnc3c(N)ncnc32)[C@H](O)[C@@H]1O)[C@H]1C[C@@H](CCc2nc3cc(C(C)(C)C)ccc3[nH]2)C1 [pinometostat]
Summary of the method: as §1

[14] = compound: CC1=C(C(CC(=O)N1)C2=CC=C(C=C2)C(F)(F)F)C(=O)NC3=C(C=C4C(=C3)C=NN4)F
Summary of the method: as §1

[15] = compound: CC1=C(C2=C(C=C1)C(=O)C3=CC=CC=C3N2CCCN)C
Summary of the method: as §1

Measured: log2 fold change

KCTD10 (UniProt Q9H3F6)
inactive: erlotinib -0.041 | [1] 0.159 | [2] -0.051 | [3] 0.014 | [4] -0.021 | [5] 0.049 | [6] -0.171 | [7] 0.045 | [8] -0.027 | [9] -0.055 | IRAK-1-4 Inhibitor I 0.01 | ibrutinib 0.024 | [10] -0.037 | ralimetinib -0.049 | [11] 0.043 | [13] -0.02 | pinometostat -0.021 | [14] -0.017 | [15] -0.034
active: [12] 0.277

IGFBP4 (UniProt P22692)
inactive: erlotinib -0.03 | [1] -0.14 | [2] 0.023 | [3] 0.093 | [4] -0.124 | [5] 0.178 | [6] -0.051 | [7] -0.217 | [8] 0.108 | [9] 0.076 | IRAK-1-4 Inhibitor I 0.011 | ibrutinib -0.015 | [10] 0.171 | ralimetinib -0.04 | [11] 0.047 | [12] 0.028 | [13] 0.054 | pinometostat 0.032 | [14] 0.034 | [15] -0.09

KSR1 (UniProt Q8IVT5)
UniProt Q8IVT5, sequence (Q8IVT5 whole entry, looked up): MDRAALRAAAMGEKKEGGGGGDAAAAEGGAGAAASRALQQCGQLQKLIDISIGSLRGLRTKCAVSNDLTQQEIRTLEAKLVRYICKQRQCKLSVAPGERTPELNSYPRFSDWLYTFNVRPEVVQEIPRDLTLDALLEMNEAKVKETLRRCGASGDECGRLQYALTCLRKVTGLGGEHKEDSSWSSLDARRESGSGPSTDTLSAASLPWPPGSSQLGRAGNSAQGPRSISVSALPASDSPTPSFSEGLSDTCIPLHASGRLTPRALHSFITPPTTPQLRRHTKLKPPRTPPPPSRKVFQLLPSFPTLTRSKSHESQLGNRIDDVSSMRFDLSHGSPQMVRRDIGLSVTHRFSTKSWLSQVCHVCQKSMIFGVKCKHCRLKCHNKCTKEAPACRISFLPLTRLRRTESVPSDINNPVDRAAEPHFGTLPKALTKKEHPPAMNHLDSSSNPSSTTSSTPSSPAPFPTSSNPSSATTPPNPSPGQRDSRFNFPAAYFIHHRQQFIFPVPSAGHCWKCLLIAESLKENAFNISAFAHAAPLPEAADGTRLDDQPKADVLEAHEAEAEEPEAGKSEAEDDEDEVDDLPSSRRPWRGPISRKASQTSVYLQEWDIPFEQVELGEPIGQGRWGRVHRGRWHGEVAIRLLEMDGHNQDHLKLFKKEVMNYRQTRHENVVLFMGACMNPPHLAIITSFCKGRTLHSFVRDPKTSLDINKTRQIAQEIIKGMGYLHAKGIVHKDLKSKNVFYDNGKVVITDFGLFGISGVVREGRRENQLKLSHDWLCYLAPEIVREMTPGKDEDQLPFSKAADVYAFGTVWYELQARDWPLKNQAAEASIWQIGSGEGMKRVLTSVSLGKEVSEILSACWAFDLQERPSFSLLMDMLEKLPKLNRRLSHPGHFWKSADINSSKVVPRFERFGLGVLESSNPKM
active: [10] -0.807
inactive: erlotinib 0.082 | [1] 0.004 | [2] 0.044 | [3] -0.044 | [4] 0.162 | [5] 0.058 | [6] 0.185 | [7] -0.106 | [8] -0.088 | [9] 0.058 | IRAK-1-4 Inhibitor I -0.07 | ibrutinib -0.084 | ralimetinib 0.065 | [11] -0.231 | [12] -0.085 | [13] 0.085 | pinometostat 0.035 | [14] 0.011 | [15] 0.044

LPGAT1 (UniProt Q92604)
UniProt Q92604, sequence (Q92604 whole entry, looked up): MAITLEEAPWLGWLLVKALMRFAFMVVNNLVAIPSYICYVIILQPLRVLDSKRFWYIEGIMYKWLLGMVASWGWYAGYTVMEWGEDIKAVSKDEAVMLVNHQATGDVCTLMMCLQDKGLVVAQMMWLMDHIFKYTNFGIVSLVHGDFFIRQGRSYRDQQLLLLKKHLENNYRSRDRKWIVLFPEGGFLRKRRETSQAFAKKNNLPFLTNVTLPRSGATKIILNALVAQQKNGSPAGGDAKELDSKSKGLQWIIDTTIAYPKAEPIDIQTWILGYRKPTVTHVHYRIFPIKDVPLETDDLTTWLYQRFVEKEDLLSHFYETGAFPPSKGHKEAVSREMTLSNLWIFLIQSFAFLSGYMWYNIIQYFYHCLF
inactive: erlotinib -0.005 | [1] 0.022 | [2] 0.201 | [3] -0.274 | [4] 0.183 | [5] 0.098 | [6] -0.043 | [7] -0.025 | [8] 0.017 | [9] 0.115 | IRAK-1-4 Inhibitor I -0.115 | ibrutinib -0.05 | [10] 0.064 | ralimetinib 0.041 | [11] -0.066 | [12] -0.277 | [13] -0.057 | pinometostat 0.013 | [14] 0.037 | [15] 0.069

ITPRIP (UniProt Q8IWB1)
UniProt Q8IWB1, sequence (Q8IWB1 whole entry, looked up): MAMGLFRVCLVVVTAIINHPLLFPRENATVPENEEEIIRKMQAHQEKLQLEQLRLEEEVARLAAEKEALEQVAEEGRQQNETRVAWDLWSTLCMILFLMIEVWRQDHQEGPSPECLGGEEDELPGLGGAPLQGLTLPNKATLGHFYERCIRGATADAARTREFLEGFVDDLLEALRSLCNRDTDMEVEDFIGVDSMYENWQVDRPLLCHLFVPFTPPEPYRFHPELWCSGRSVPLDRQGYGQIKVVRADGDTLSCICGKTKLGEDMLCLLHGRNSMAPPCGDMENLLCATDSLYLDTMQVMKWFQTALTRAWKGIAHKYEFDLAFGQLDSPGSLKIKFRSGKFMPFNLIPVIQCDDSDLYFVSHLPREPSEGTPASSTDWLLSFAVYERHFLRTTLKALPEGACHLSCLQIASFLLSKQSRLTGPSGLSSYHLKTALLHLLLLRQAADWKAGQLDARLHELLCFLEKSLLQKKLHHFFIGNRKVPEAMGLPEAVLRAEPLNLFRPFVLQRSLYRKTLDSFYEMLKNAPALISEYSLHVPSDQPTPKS
inactive: erlotinib 0.012 | [1] -0.086 | [2] 0.052 | [3] 0.034 | [4] -0.05 | [5] 0.01 | [6] -0.085 | [7] -0.094 | [8] -0.02 | [9] 0.012 | IRAK-1-4 Inhibitor I -0.063 | ibrutinib 0.059 | [10] -0.013 | ralimetinib 0.005 | [11] 0.007 | [12] -0.074 | [13] 0.082 | pinometostat -0.005 | [14] -0.001 | [15] 0.022

KDM1A isoform 2 (UniProt O60341)
inactive: erlotinib 0.059 | [1] 0.039 | [2] 0.006 | [3] -0.028 | [4] 0.075 | [5] -0.015 | [6] 0.059 | [7] -0.026 | [8] -0.03 | [9] -0.069 | IRAK-1-4 Inhibitor I -0.014 | ibrutinib 0.014 | [10] -0.123 | ralimetinib 0.175 | [11] -0.111 | [12] -0.041 | [13] 0.031 | pinometostat 0.046 | [14] 0.012 | [15] -0.05

MAN2B2 (UniProt Q9Y2E5)
inactive: erlotinib -0.035 | [1] 0.005 | [2] -0.008 | [3] -0.003 | [4] 0.076 | [5] 0.025 | [6] -0.07 | [7] 0.063 | [8] -0.02 | [9] -0.186 | IRAK-1-4 Inhibitor I 0.086 | ibrutinib -0.079 | [10] -0.171 | ralimetinib 0.029 | [11] -0.033 | [12] -0.078 | [13] 0.043 | pinometostat 0.089 | [14] 0.064 | [15] -0.048

LBR (UniProt Q14739)
UniProt Q14739, sequence (Q14739 whole entry, looked up): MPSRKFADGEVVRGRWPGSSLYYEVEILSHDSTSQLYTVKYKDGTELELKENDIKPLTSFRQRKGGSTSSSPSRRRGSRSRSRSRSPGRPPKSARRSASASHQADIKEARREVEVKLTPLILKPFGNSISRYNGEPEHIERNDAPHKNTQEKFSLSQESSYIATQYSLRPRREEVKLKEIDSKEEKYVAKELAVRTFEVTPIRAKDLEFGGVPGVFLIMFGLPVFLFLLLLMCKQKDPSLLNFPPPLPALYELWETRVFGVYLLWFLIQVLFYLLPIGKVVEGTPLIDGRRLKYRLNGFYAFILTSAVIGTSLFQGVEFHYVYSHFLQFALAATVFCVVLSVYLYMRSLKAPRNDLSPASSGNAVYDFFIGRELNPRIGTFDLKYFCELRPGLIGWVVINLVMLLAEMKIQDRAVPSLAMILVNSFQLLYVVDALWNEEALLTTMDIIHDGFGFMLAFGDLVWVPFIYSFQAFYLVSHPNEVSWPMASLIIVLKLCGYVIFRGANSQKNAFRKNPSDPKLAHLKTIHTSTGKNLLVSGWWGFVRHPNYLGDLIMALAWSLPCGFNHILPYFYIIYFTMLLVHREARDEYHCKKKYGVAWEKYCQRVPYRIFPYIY
inactive: erlotinib 0.009 | [1] 0.122 | [2] 0.043 | [3] -0.016 | [4] 0.029 | [5] 0.034 | [6] 0.059 | [7] -0.002 | [8] 0.037 | [9] 0.21 | IRAK-1-4 Inhibitor I -0.044 | ibrutinib -0.092 | [10] 0.038 | ralimetinib -0.001 | [11] -0.211 | [12] -0.168 | [13] -0.083 | pinometostat 0.211 | [14] -0.036 | [15] 0.188

IKZF1 (UniProt Q13422)
UniProt Q13422, sequence (Q13422 whole entry, looked up): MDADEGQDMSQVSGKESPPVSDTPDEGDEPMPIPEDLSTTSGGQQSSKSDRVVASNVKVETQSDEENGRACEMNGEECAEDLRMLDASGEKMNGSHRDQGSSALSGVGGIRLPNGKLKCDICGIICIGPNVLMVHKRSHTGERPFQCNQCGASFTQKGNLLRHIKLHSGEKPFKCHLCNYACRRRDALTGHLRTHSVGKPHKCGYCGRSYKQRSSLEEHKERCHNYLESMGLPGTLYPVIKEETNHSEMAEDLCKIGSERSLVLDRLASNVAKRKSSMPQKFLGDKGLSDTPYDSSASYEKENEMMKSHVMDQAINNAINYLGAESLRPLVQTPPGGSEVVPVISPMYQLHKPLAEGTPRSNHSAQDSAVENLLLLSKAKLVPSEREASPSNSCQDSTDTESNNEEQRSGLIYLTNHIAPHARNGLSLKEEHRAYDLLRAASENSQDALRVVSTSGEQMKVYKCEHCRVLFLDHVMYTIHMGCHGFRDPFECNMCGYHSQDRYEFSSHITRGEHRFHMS
inactive: erlotinib -0.005 | [1] -0.018 | [2] -0.008 | [3] 0.002 | [4] -0.015 | [5] 0.019 | [6] -0.069 | [7] 0.144 | [8] 0.051 | [9] 0 | IRAK-1-4 Inhibitor I -0.017 | ibrutinib 0.041 | [10] -0.069 | ralimetinib -0.036 | [11] -0.015 | [12] -0.016 | [13] 0.011 | pinometostat 0.01 | [14] 0.02 | [15] 0.275

MAPK9 (UniProt P45984)
inactive: erlotinib 0.007 | [1] 0.027 | [2] 0.031 | [3] -0.02 | [4] 0 | [5] -0.02 | [6] -0.026 | [7] 0.202 | [8] 0.063 | [9] 0.016 | IRAK-1-4 Inhibitor I -0.002 | ibrutinib -0.016 | ralimetinib 0.208 | [11] 0.005 | [12] -0.037 | [13] -0.032 | pinometostat -0.032 | [14] -0.022 | [15] 0
active: [10] 0.278

MIEF1 (UniProt L0R8F8)
inactive: erlotinib 0.025 | [1] 0.102 | [2] 0.021 | [3] -0.022 | [4] -0.073 | [5] -0.072 | [6] 0.033 | [7] 0.02 | [8] -0.107 | [9] 0.019 | IRAK-1-4 Inhibitor I 0.071 | ibrutinib 0.065 | [10] 0.022 | ralimetinib -0.004 | [11] 0.011 | [12] -0.021 | [13] -0.053 | pinometostat -0.005 | [14] 0.052 | [15] -0.004

KLC2 (UniProt Q9H0B6)
UniProt Q9H0B6, sequence (Q9H0B6 whole entry, looked up): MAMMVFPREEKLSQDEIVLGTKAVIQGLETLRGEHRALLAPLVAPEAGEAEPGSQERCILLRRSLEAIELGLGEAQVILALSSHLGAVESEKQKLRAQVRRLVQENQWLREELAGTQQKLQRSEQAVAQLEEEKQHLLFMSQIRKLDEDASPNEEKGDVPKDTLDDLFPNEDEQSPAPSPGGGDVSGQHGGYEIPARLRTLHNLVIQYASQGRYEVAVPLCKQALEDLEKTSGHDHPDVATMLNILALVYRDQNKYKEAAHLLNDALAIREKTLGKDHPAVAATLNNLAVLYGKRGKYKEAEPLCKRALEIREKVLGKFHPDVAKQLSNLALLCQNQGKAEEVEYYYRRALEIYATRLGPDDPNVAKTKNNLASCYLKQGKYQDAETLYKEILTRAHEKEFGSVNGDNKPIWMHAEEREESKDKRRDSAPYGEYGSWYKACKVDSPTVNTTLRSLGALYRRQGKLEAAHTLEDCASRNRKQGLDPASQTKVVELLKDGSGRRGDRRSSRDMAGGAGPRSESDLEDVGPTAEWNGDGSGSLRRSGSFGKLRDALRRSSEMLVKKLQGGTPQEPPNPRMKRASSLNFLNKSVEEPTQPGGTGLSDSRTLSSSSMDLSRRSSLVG
inactive: erlotinib 0.036 | [1] 0.063 | [2] 0.008 | [3] -0.044 | [4] 0.078 | [5] 0.025 | [6] -0.039 | [7] 0.006 | [8] -0.063 | [9] -0.007 | IRAK-1-4 Inhibitor I -0.035 | ibrutinib -0.024 | ralimetinib 0.041 | [11] -0.02 | [12] -0.107 | [13] 0.083 | pinometostat 0.023 | [14] -0.03 | [15] 0.133
active: [10] -0.309

ME2 (UniProt P23368)
UniProt P23368, sequence (P23368 whole entry, looked up): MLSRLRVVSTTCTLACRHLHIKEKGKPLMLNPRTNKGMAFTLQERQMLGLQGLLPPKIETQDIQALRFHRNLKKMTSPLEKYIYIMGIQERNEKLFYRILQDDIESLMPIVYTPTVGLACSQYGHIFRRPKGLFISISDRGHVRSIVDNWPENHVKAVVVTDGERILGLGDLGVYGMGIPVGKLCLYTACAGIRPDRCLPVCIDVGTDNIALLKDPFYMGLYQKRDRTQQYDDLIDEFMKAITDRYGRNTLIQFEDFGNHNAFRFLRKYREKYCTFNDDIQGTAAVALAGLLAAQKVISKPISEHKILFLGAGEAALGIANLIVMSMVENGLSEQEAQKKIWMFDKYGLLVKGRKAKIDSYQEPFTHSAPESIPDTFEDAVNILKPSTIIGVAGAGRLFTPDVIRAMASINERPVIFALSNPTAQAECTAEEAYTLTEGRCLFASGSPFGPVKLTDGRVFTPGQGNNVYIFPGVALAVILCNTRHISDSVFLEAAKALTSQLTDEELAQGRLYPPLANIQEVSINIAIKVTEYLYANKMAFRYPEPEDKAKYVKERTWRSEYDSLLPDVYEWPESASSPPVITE
inactive: erlotinib -0.017 | [1] -0.017 | [2] 0.01 | [3] -0.078 | [4] 0.036 | [5] -0.024 | [6] 0.055 | [7] -0.061 | [8] 0.008 | [9] 0.081 | IRAK-1-4 Inhibitor I 0.009 | ibrutinib -0.039 | [10] 0.213 | ralimetinib -0.003 | [11] 0.036 | [12] 0.152 | [13] 0.025 | pinometostat -0.021 | [14] -0.048 | [15] -0.042

METTL18 (UniProt O95568)
inactive: erlotinib -0.042 | [1] -0.037 | [2] -0.08 | [3] 0.027 | [4] 0.038 | [5] 0.046 | [6] -0.039 | [7] -0.06 | [8] 0.028 | [9] 0.078 | IRAK-1-4 Inhibitor I 0.01 | ibrutinib 0.019 | [10] 0.013 | ralimetinib -0.036 | [11] 0.016 | [12] -0.009 | [13] -0.003 | pinometostat 0.023 | [14] 0.065 | [15] 0.072

MAPKAPK3 (UniProt Q16644)
UniProt Q16644, sequence (Q16644 whole entry, looked up): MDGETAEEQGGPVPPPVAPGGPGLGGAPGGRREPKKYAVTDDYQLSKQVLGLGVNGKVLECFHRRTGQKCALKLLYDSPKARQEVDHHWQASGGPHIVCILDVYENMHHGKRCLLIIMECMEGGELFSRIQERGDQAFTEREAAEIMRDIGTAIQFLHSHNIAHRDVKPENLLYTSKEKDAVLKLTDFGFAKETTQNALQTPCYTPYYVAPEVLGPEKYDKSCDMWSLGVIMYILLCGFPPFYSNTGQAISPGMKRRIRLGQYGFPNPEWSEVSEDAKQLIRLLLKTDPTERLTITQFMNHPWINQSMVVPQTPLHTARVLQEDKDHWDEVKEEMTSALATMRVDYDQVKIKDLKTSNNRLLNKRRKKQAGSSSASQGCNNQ
active: [2] 0.431 | [10] 0.332 | ralimetinib 0.413
inactive: erlotinib 0.034 | [1] -0.012 | [3] -0.041 | [4] 0.024 | [5] -0.069 | [6] 0.256 | [7] 0.029 | [8] 0.021 | [9] -0.054 | IRAK-1-4 Inhibitor I 0.031 | ibrutinib 0.006 | [11] -0.103 | [12] -0.121 | [13] -0.151 | pinometostat -0.039 | [14] -0.008 | [15] 0.045

MAPRE3 (UniProt Q9UPY8)
UniProt Q9UPY8, sequence (Q9UPY8 whole entry, looked up): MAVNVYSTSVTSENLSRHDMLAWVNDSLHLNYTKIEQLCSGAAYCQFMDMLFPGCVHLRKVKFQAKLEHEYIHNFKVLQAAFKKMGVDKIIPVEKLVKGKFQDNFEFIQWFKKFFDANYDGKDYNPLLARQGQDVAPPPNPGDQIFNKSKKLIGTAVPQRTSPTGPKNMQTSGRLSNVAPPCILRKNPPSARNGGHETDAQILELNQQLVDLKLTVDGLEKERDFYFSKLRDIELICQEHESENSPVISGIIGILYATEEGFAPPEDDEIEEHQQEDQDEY
inactive: erlotinib -0.039 | [2] 0.076 | [3] 0.003 | [4] -0.013 | [5] 0.042 | [6] -0.05 | [7] 0 | [8] 0.035 | [9] -0.01 | IRAK-1-4 Inhibitor I 0.027 | ibrutinib -0.044 | [10] -0.003 | ralimetinib -0.142 | [11] -0.049 | [12] -0.079 | [13] -0.033 | pinometostat 0.019 | [14] 0.01 | [15] -0.029
active: [1] 0.252
